Test results as given in PubChem BioAssay.
Several values for one entry are separate records, joined by “and”; a condition that tells them apart may be missing. Identical values can stand only once. Activity calls are given as the source filed them. Unless noted, how the calls were made is not given here.

Assays:
[1] = compound effects on lung adenocarcinoma cell viability – A549, calcein-AM fluorescence, 48 h, basal, profiling panel (AID 1162); conditions: higher = more signal; further: test concentration not given here
[2] = compound effects on differentiated 3T3-L1 adipocyte viability – cell-based, 3T3-L1 adipocytes, calcein-AM fluorescence, 48 h, basal, profiling panel (AID 1163); conditions: 3T3-L1 adipocytes viability, higher = more signal; further: test concentration not given here
[3] = compound effects on hepatocellular carcinoma cell viability – HepG2, calcein-AM fluorescence, 48 h, basal, profiling panel (AID 1164); conditions: higher = more signal; further: test concentration not given here
[4] = compound effects on multiple myeloma cell viability – MM1S, calcein-AM fluorescence, 48 h, basal, profiling panel (AID 1165); conditions: higher = more signal; further: test concentration not given here
[5] = calcein-AM signal in unstimulated myeloma cells – cell-based, calcein-AM fluorescence, 48 h, PK04 Diversity Set, profiling panel (AID 1166); conditions: RPMI8226 myeloma viability, higher = more signal;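 further: cells grown under basal conditions without added stimulus; test concentration not given here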
[6] = JC-1 mitochondrial signal, unstimulated HepG2 cells – cell-based, JC-1 fluorescence, 24 h, 100 nL compound, profiling panel (AID 1167); conditions: HepG2 mitochondrial potential, higher = more signal; further: test concentration not given here
[7] = JC-1 mitochondrial signal, unstimulated adipocytes – cell-based, JC-1 fluorescence, 3T3-L1 adipocytes, 24 h, 100 nL compound, profiling panel (AID 1168); conditions: JC-1 mitochondrial fluorescence, higher = more signal, called active from +8 up or from −8 down; further: test concentration not given here
[8] = JC-1 mitochondrial signal, unstimulated myeloma cells – cell-based, JC-1 fluorescence, RPMI8226, 24 h, 100 nL compound, profiling panel (AID 1169); conditions: JC-1 mitochondrial potential fluorescence, higher = more signal; further: test concentration not given here
[9] = JC-1 mitochondrial signal, unstimulated MM1S myeloma – cell-based, JC-1 fluorescence, 24 h, 100 nL compound, profiling panel (AID 1170); conditions: MM1S mitochondrial potential, higher = more signal; further: test concentration not given here
[10] = resazurin metabolic signal in A549 cells – cell-based, resazurin fluorescence, 24 h, PK04 Diversity Set, profiling panel (AID 1171); conditions: A549 viability, higher = more signal, called active from +8 up or from −8 down; further: test concentration not given here
[11] = resazurin metabolic signal in HepG2 cells – cell-based, resazurin fluorescence, 24 h, PK04 Diversity Set, profiling panel (AID 1172); conditions: HepG2 viability, higher = more signal; further: test concentration not given here
[12] = budding yeast growth changes without added modifier – OD600, strain BY4716, 24 h, basal condition, primary screen (AID 1173); conditions: S. cerevisiae BY4716 growth, OD600, 24 h; higher = more signal, called active from +8 up or from −8 down
[13] = viability profiling in MM1S myeloma cells – cell-based, resazurin fluorescence, basal, 24 h, PK04 Diversity Set, profiling panel (AID 1174); conditions: higher = more signal, called active from +8 up or from −8 down; further: test concentration not given here
[14] = target: Dihydroorotate dehydrogenase (quinone), mitochondrial (Plasmodium falciparum (isolate 3D7)) (UniProt Q08210); test: inhibition of P. falciparum DHODH – biochemical, C-terminal His tag, absorbance 600 nm, primary screen (AID 1175); conditions: PfDHODH enzyme, DCIP absorbance 600 nm; higher = more signal, called active from +8 up or from −8 down;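 further: recombinant parasite enzyme with a five histidine tag at its C terminus; test concentration not given here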
[15] = inhibition of PAO1 biofilm formation – strain PAO1, LB-PBS medium, absorbance 600 nm, primary screen (AID 1176); further: test concentration not given here; conditions: P. aeruginosa PAO1 growth/biofilm, A600, 12 h; higher = more signal
[16] = growth modulation of vineyard yeast isolate – strain RM11-1a, OD600, basal, 24 h, primary screen (AID 1177);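 further: cultures grown under basal conditions with no added stressor; test concentration not given here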; conditions: S. cerevisiae RM11-1a growth, OD600, 24 h; higher = more signal, called active from +8 up or from −8 down
[17] = growth of efflux-deficient E. coli DRC39 – strain DRC39, OD650, 24 h, E. coli filamentation inducers, primary screen (AID 1178);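 further: growth measured as culture turbidity by optical density at 650 nm; test concentration not given here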; conditions: E. coli DRC39 acrAB, higher = more signal, called active from +8 up or from −8 down
[18] = growth of efflux-deficient E. coli DRC39 – strain DRC39, OD650, 48 h, E. coli filamentation inducers, primary screen (AID 1179);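 further: screen aims at cell division blockers that make cells filament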; conditions: E. coli DRC39 delta-acrAB growth, higher = more signal, called active from +8 up or from −8 down
[19] = viability profiling in RPMI8226 myeloma cells – cell-based, resazurin fluorescence, basal, 24 h, PK04 Diversity Set, profiling panel (AID 1180); conditions: higher = more signal;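 further: RPMI8826 multiple myeloma cell line at 5000 cells per well; test concentration not given here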
[20] = target: E3 ubiquitin-protein ligase XIAP (Homo sapiens) (UniProt P98170); test: small molecules binding XIAP protein – biophysical, small-molecule microarray, fluorescence 635 nm, primary screen (AID 1181); conditions: higher = more signal;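 further: score merges 667 nm emission and signal to noise over triplicate slides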
E3 ubiquitin-protein ligase XIAP (Homo sapiens), sequence (P98170 whole entry, looked up): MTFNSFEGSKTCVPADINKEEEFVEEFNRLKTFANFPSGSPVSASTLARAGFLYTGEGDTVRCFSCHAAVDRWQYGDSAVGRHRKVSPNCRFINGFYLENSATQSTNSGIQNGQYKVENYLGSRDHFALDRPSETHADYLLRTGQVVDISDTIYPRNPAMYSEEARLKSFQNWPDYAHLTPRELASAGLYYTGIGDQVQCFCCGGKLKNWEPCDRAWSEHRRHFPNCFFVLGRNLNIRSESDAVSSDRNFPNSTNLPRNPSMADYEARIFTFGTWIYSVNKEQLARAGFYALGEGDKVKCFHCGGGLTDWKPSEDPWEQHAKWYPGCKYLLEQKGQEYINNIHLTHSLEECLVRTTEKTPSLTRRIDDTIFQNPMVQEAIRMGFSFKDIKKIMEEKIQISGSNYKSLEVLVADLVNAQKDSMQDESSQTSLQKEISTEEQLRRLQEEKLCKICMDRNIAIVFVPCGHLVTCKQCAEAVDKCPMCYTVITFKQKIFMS

Dihydroorotate dehydrogenase (quinone), mitochondrial (Plasmodium falciparum (isolate 3D7)), sequence (Q08210 whole entry, looked up): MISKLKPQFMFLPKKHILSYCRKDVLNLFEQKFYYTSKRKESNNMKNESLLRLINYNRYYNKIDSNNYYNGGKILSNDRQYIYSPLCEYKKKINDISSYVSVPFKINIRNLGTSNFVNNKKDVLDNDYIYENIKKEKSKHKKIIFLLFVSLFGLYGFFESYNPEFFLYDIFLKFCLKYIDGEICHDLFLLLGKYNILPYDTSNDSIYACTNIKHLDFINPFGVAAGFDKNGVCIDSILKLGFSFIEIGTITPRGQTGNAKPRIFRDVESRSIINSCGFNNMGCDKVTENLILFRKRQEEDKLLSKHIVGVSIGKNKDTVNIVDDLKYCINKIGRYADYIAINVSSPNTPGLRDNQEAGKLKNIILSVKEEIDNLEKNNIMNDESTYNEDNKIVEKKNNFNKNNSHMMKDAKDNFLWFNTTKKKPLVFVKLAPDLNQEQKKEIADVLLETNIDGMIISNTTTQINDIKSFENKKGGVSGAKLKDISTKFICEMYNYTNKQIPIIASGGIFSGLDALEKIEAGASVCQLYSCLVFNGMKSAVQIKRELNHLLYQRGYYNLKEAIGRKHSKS

SMILES	z-score [1]	z-score [2]	z-score [3]	z-score [4]	z-score [5]	z-score [6]	z-score [7]	z-score [8]	z-score [9]	z-score [10]	z-score [11]	z-score [12]	z-score [13]	composite z-score [14]	z-score [15]	z-score [16]	z-score [17]	z-score [18]	z-score [19]	composite z-score [20]
CCOC(=O)[C@@H]1CC2O[C@]23C[C@@H]1C(=O)N1CCC[C@@H]1[C@H]3O[Si](C)(C)C(C)(C)C (stereo not given in full)	-0.889 and -0.825	0.838 and 0.26	-0.526 and -0.885	0.0049 and -3.22	-0.55 and -0.467	-0.904 and -1.08	-0.744 (inactive) and -0.631 (inactive)	-0.387 and -0.407	0.781 and -1.86	-0.438 (inactive) and -0.287 (inactive)	-0.464 and -0.0421	-0.648 (inactive) and -2.06 (inactive)	-0.645 (inactive) and -0.942 (inactive)	-0.0009 (inactive) and -0.513 (inactive)	0.167 (inactive) and 0.0117 (inactive)	-0.159 (inactive) and -0.702 (inactive)	0.215 (inactive) and -0.512 (inactive)	-0.215 (inactive) and -0.122 (inactive)	-0.586 and -0.593	0.0618 and -0.142
COC(=O)[C@@]1(Cc2ccc(F)cc2)[C@H]2c3cc(C(=O)N4CCCC4)n(Cc4c(CO)[nH]cc(C)c4=O)c3C[C@H]2CN1C(=O)c1ccccc1	-1.51 and -0.994	0.284 and -0.41	-0.272 and -0.426	-1.2 and -0.26	-1.34 and -0.473	1.07 and 0.498	-0.217 (inactive) and -1.18 (inactive)	-0.409 and 0.893	0.1 and 0.277	-0.133 (inactive) and 2.11 (inactive)	-0.605 and 1.06	1.61 (inactive) and 2.35 (inactive)	-1.14 (inactive) and -0.131 (inactive)	0.0634 (inactive) and 0.524 (inactive)	1.38 (inactive) and 0.895 (inactive)	1.33 (inactive) and 1.72 (inactive)	-0.573 (inactive) and -0.476 (inactive)	-0.104 (inactive) and -0.339 (inactive)	-1.14 and -1.39	0.221 and 0.0726
COC(=O)C1=C(C)N(Cc2ccccc2)[C@]23O[C@](C(=O)OC)(C(=O)N2[C@@H]1c1ccccc1)[C@H]1C(=O)N(C)C(=O)[C@H]13	0.395 and 1.67	1.1 and 0.612	0.0623 and -0.164	0.639 and 0.0646	-1.44 and 1.16	0.873 and 0.158	0.107 (inactive) and 1.13 (inactive)	-0.536 and 0.12	0.551 and -0.416	-0.81 (inactive) and 0.0401 (inactive)	0.101 and 1.13	-0.974 (inactive) and -1.6 (inactive)	0.856 (inactive) and 0.302 (inactive)	0.207 (inactive) and 0.467 (inactive)	-1.59 (inactive)	1.09 (inactive) and -0.535 (inactive)	-0.34 (inactive) and 0.732 (inactive)	0.207 (inactive) and 0.764 (inactive)	0.389 and -0.0962	0.072 and 2.05
CCOC(=O)NN=C1C[C@@H](O)[C@@H](O)[C@@H]2[C@@H]3C(=O)N(Cc4ccccc4)C(=O)[C@@H]3CC[C@@H]12	-0.226	-0.0135	-1.29	0.599	-0.461	0.548	0.152 (inactive)	0.387	-0.979	0.0002 (inactive)	0.213	0.331 (inactive)	-1.17 (inactive)	0.0897 (inactive)	0.529 (inactive)	0.371 (inactive)	0.199 (inactive)	-0.951 (inactive)	0.561	1.34
COc1ccc(COC(=O)NN=C2C[C@@H](O)[C@@H](O)[C@@H]3[C@@H]4C(=O)N(C(C)(C)C)C(=O)[C@@H]4CC[C@H]23)cc1	0.894	0.377	0.89	-0.156	0.0186	-0.206	1.14 (inactive)	0.704	-0.527	-0.581 (inactive)	-0.947	-1.8 (inactive)	-0.18 (inactive)	-1.31 (inactive)	0.541 (inactive)	-1.94 (inactive)	-0.21 (inactive)	0.0442 (inactive)	-0.571	-0.0845
C=CCN(C(=O)C1N(c2ccc(CCO)cc2)C(=O)C2C(C(=O)O)C3C=CC21O3)c1ccc(OC)cc1 (stereo not given)	0.414 and -0.783	0.432 and 0.014	-0.535 and -0.905	1.02 and 1.1	-0.0159 and 0.492	-0.19 and -0.0346	-0.246 (inactive) and -0.356 (inactive)	-0.0146 and 0.609	-0.358 and 0.691	-1.23 (inactive) and 0.468 (inactive)	-1.89 and 0.336	-0.311 (inactive) and -0.641 (inactive)	-1.58 (inactive) and 0.522 (inactive)	0.51 (inactive) and -0.392 (inactive)	-0.606 (inactive) and 0.428 (inactive)	0.671 (inactive) and -0.529 (inactive)	-0.782 (inactive) and 0.15 (inactive)	-0.949 (inactive) and -0.249 (inactive)	-0.641 and -0.0655	0.0808 and -0.0054
